The source made the active and inactive calls. How the source made its calls: active means hit-call score of the fitted dose curve at least 0.9, where 1 is the maximum; inactive means score below 0.9.

Read-out in the experiment: Cyclin D1 (CCND1), CCND1 (gene 595)
Briefly: LTEA_HepaRG_CCND1: Life Technologies and Expression Analysis (LTEA) Assay for Cyclin D1 (CCND1) using HepaRG (AID 2283451).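 On AC50: TaqMan qRT-PCR transcript level normalised to ACTB GAPDH and POLR2A housekeeping genes.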 The settings on record: mRNA level, 48 h; actives raise or lower the signal. On the procedure: LTEA_HepaRG is a cell based, multiplexed-readout assay that uses HepaRG, a human liver cell line, with measurements taken at 48 hours after chemical dosing on a 96-well plate.LTEA_HepaRG_CCND1 is one of 102 assay component(s) measured in the LTEA HepaRG cell culture assay. It is a marker of Cell proliferation, survival, death.Data from the assay component LTEA_HepaRG_CCND1 was analyzed into 1 endpoint. This assay endpoint, LTEA_HepaRG_CCND1, was analyzed with bidirectional fitting relative to DMSO as the negative control and baseline of activity. Using a type of inducible reporter, measures of mRNA induction for gain or loss-of-signal activity can be used to understand regulation of transcription factor activity. To generalize the intended target to other relatable targets, this assay endpoint is annotated to the cell cycle intended target family, where the subfamily is Cell proliferation, survival, death.
A total of 1060 chemcials from the ToxCast library were tested in eight-point concentration-response experiments. Cell culture and cytotoxicity assays were conducted at Thermo Fisher Scientific's Custom Services facility (Madison, WI). A single lot of human HepaRG cells (Thermo Fisher Scientific, Frederick, MD) was used for the cell culture experiments. 96-well format collagen type I coated plates of human HepaRG cells were prepared using established methods. Briefly, cryopreserved HepaRG cells were thawed, plated at a density of approximately 100,000 cells/well in HepaRG Thaw, Plate, and General Purpose media (HPRG770, Thermo Fisher Scientific), and incubated for 48 hours. 0.5% DMSO was selected as vehicle control to balance the requisite need of DMSO in HepaRG cultures to maintain differentiation (for example, baseline metabolism, proportions of hepatocytes vs. cholangiocytes), while enabling further hepatic receptor pathway activation (for example, PXR and CAR) in response to chemical exposure. 48 hours after plating, the culture medium was replaced with HepaRG Serum-Free Incudtion Media. Cells were exposed to each test chemical in duplicate and maintained in CO2 incubators for another 48 hours. Chemical plates were thawed to room temperature and 200x concentrations of treatment groups were prepared. 8-point conentration-reponse curves were made with the highest exposure at 100 uM, followed by half-log dilutions, all in 0.5% DMSO. Each test plate contained variouse controls, induction positive controls (1mM phenobarbital), cytotoxicity positive controls ([…] aflatoxin B1), vehicle controls (0.5% DMSO), and total lysis controls (0.5% DMSO). Cell morphology images were taken using an Essen IncuCyte FLR automated microscope, with six 96-well plates imaged in about 24 minutes. Images were captured and exported and JPEG files. Spent culture media was transfered to black-well plates for the LDH assay, and remaining media was sorted at -80 C for later use. Cells were treated with RLT buffer and frozen until shipped for gene expression analysis. Total RNA was isolated from the cell suspension in 75 uL of Buffer RLT (Qiagen, Germantown, MD 20874) by Quintiles/Expression Analysis (Durham, NC) using a custom isolation procedure. Total RNA from each plate well was transferred to a preamplification plate. Fluidigm's 96.96 Dynamic ArrayTM (Fluidigm, Amsterdam, the Netherlands) technology was used for gene expression analyses by quantitative reverse transcription polymerase chain reaction (qRT-PCR, performed by Quintiles/Expression Analysis, Durham, NC)89. Standard TaqManTM Assays (Applied Biosystems/ThermoFisher Scientific, Foster City, CA) were used to assess the expression of 93 genes selected based on their selectivity and sensitivity to important hepatic receptors known to be modulated by environmental chemicals; importance in human hepatocyte functionality; and hepatotoxicity. […]
In the case of `CNC(C)=O`, the call was inactive.
On the same count and under the same terms, the entry for `CC(C)c1nnc2ccc(-c3ocnc3-c3cc(F)ccc3F)cn12` is “inactive”.
A word on the AC50: it is the concentration giving half of the maximal activity seen. Regarding `c1ccc(C(O[C@@H]2CCCN(CCc3ccc4c(c3)OCO4)C2)c2ccccc2)cc1`, the AC50 was 50 µM (active).
As for `CCCOc1ccc(S(=O)(=O)N2CCN(CC)CC2)cc1-c1nc2c(CC)n(Cc3ccccn3)nc2c(=O)[nH]1`, the molecule was classed as inactive.
Still for that read-out and setting: the result for `CCCCCCCCCCCCCCO` reads “inactive”; that for `NC(=O)N(O)[C@@H]1COc2cc(OCc3ccccc3)ccc21`, “inactive”; that for `Cc1nccn1-c1ccc(Sc2cccc(C3(C(N)=O)CCOCC3)c2)cc1`, “inactive”.
Consider `COc1cc(C(C)C)c2c(c1)S(=O)(=O)N(COc1cc(=O)n3cccc(OCCN4CCCCC4)c3n1)C2=O`, for which the AC50 was 19.4 µM (active).
As for `CCCCCCOC(=O)CC(CC(=O)OCCCCCC)(OC(=O)CCC)C(=O)OCCCCCC`, the result was inactive.
With `CC1(C)C(=O)N(Cl)C(=O)N1Cl`, the outcome was inactive.
For the molecule `CCCc1ccccc1`, the result was inactive.
The same measure, in the same setting: the result for `COS(C)(=O)=O` reads “inactive”; that for `O=C(O)[C@H](O)[C@@H](O)C(=O)O`, “inactive”; that for `O=S(=O)(O)c1ccc(N=Nc2c(O)ccc3cc(S(=O)(=O)O)ccc23)cc1`, “inactive”.
Consider `C[C@]12C=CC(=O)C=C1CC[C@H]1[C@@H]3C[C@@H](O)[C@](O)(C(=O)CO)[C@@]3(C)C[C@H](O)[C@@]12F`, for which the call was inactive.
Regarding `CCCCC(CC)C(=O)OCCOCCOCCOC(=O)C(CC)CCCC` (stereo not given), the result was inactive.
On the same count and under the same terms, the result for `CCn1nc(C)c2c1C(=O)NCC(c1ccc(O)cc1)=N2` reads “inactive”; that for `CCCCCCCCN(C)C`, “inactive”.
On the same count and under the same terms, the result for `CCc1ccc(O)c(C(C)(C)C)c1` reads “inactive”; that for `CCCC(CCC)C(=O)O`, “inactive”.
Same read-out and setting: the entry for `COCc1nnc(-c2ccc[n+]([O-])c2)n1-c1c(Cl)c(Cl)cc2[nH]c(=O)c(=O)[nH]c12` is “inactive”; for `O=C(O)c1cccc(C[C@@H]2COc3ccc(OCc4nc5cc(F)ccc5s4)cc3[C@@H]2O)c1` it is “inactive”.
Take `CCCCCCCC/C=C\CCCCCCCC(=O)OC[C@@H](O)[C@H]1OC[C@H](O)[C@H]1O`: the call was inactive.
The same measure, in the same setting: the entry for `OC[C@H]1O[C@@](CO)(O[C@H]2O[C@H](CO)[C@@H](O)[C@H](O)[C@H]2O)[C@@H](O)[C@@H]1O` is “inactive”.
Take `NC(N)=O`: the call was inactive.
The same measure, in the same setting: the entry for `OC(Cn1cncn1)(Cn1cncn1)c1ccc(F)cc1F` is “inactive”; for `CC(C)CC(C)O` (stereo not given) it is “inactive”; for `OC[C@H]1O[C@@H]2O[C@H]3[C@H](O)[C@@H](O)[C@@H](O[C@H]4[C@H](O)[C@@H](O)[C@@H](O[C@H]5[C@H](O)[C@@H](O)[C@@H](O[C@H]6[C@H](O)[C@@H](O)[C@@H](O[C@H]7[C@H](O)[C@@H](O)[C@@H](O[C@H]1[C@H](O)[C@H]2O)O[C@@H]7CO)O[C@@H]6CO)O[C@@H]5CO)O[C@@H]4CO)O[C@@H]3CO` it is “inactive”.
Same read-out and setting: the result for `C[C@@H](Oc1ccc(CNC(=O)c2cccnc2Oc2ccc3c(c2)OCO3)c(F)c1)C(=O)O` reads “inactive”; that for `CCCCCCCC1CCC(=O)O1` (stereo not given), “inactive”; that for `OCCOCCOCCO`, “inactive”.
For the molecule `COc1cc2c(c(OC)c1OC)-c1ccc(OC)c(=O)cc1[C@@H](NC(C)=O)CC2`, the AC50 is 0.0178 µM (active).
Regarding `c1ccc2ncccc2c1`, the molecule was called inactive.
Same read-out and setting: the result for `O=C(O)c1cccc(C(=O)O)c1` reads “inactive”; that for `CCCCCOC(C)=O`, “inactive”; that for `CCCCCCCCCC`, “inactive”.
On to `NC(=O)NN=Cc1ccc([N+](=O)[O-])o1`, for which the molecule was classed as inactive.
As to `O=C(O)c1ccc2c(c1)nc(C(=O)NC1CCN(C3CC3)CC1)n2Cc1cc(-c2ccc(Cl)s2)on1`, the outcome was inactive.
The same measure, in the same setting: the result for `Cc1ccc(S(=O)(=O)NC(=O)NN2CCCCCC2)cc1` reads “inactive”; that for `O=S1(=O)CCCO1`, “inactive”.
